CHRM1 agonist = human M1 muscarinic receptor agonists, primary screen, Fluo-8 calcium fluorescence, CHO-K1 cells, HTS; AID 588814, 2011; activation, % at 3 µM; Muscarinic acetylcholine receptor M1 (Homo sapiens), P11229; CHO-K1 hM1, agonist mode; 0% DMSO, 100% acetylcholine EC100; 360,000 tested, 0.33% active;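 active = activation above the run's mean compound activation plus 3 SD, cut at about 16% in these data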;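 also: peak over basal fluorescence ratio within a 140 s kinetic read after compound addition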
Target sequence (P11229 whole entry, looked up): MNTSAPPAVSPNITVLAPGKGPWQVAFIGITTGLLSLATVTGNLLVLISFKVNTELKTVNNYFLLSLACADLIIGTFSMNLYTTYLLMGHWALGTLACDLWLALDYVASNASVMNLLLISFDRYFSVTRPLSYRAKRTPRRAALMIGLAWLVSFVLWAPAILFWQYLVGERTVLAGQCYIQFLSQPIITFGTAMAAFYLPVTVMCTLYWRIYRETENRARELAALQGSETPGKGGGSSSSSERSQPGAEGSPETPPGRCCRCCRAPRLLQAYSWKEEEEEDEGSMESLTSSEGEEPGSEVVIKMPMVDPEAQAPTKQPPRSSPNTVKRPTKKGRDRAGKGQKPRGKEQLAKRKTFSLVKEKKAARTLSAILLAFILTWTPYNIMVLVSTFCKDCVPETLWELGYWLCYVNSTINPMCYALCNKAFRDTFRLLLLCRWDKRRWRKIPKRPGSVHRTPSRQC
CHO-K1 Ca PAM = nonselective calcium activators in parental CHO-K1 cells, primary screen, counter-screen for M1 PAM project, cell-based, Fluo-8 calcium fluorescence, full deck, 1536-well | ATP EC20; 0% at ATP EC20, 100% at ATP max | activation, % at 3 µM | 360,000 tested, 0.02% active;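 active = activation above the run cutoff, the mean activation of all test compounds plus 3 SD, cut at about 40% in these data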;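 also: peak over basal fluorescence ratio in a 140 s read after ATP addition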
CHO-K1 Ca antag = nonselective inhibitor or artifact in parental CHO-K1 cells. ATP-induced calcium, Fluo-8 fluorescence. inhibition, % at 3 µM. 360,000 tested, 0.6% active. AID 602250;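 active = inhibition above a per-plate cutoff, the plate's mean sample inhibition plus 3 SD, cut at about 24% in these data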
CHRM1 PAM = human M1 muscarinic receptor positive allosteric modulators, primary screen, CHO-K1 cells, Fluo-8 calcium fluorescence, 1536-well | 360,000 tested, 0.088% active | CHO-K1 hM1, ACh EC20; 0% = ACh EC20, 100% = maximal ACh | Muscarinic acetylcholine receptor M1 (Homo sapiens), P11229 | activation, % at 3 µM; in the data active = activation above about 19%, passing the limit was not always enough
M1 ag parental = counter-screen for M1 agonists: effect in parental CHO-K1 cells; activation, % at 3 µM; 360,000 tested, 0.48% active; AID 602248, 2012; Fluo-8 calcium fluorescence; scaled to maximal ATP response, vehicle zero; in the data active = activation above about 15%;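 also: untransfected CHO-K1 host cells lacking M1 receptor as counterscreen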
CHRM1 antagonist = human M1 muscarinic receptor antagonists, primary screen, CHO-K1 cells, Fluo-8 calcium fluorescence, 1536-well; CHO-K1 hM1, ACh EC80 antagonist; 360,000 tested, 1.3% active; AID 588852, 2011; inhibition, % at 3 µM; Muscarinic acetylcholine receptor M1 (Homo sapiens), P11229;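 active = percent inhibition above its own plate's cutoff, namely the mean of that plate's compound wells plus 3 SD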;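 also: peak over basal fluorescence ratio during 140 s after agonist addition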
Large screens that a line does not name were inactive. Hits are enriched below; roughly 2.3% of the tested compounds scored in any of these assays.

CCN1C[C@]2(COC)CC[C@H](O)[C@@]34C5C[C@@H]6[C@@H](OC)C[C@@](O)(C5[C@H]6O)[C@](O)([C@@H](OC)C23)[C@@H]14 (stereo not given in full)	none
C=CCn1c(C)c(C=C2C(=O)NC(=O)NC2=O)c2ccccc21	none
COc1ccccc1CC(=O)N1CCN(CCc2ccccc2)CC1	CHO-K1 Ca antag 25
Clc1ccc2sc(C3CCNCC3)nc2c1	none
OC(CC#CCN1CCCCCC1)(c1ccccc1)C1CCCC1 (stereo not given)	M1 ag parental 17, CHRM1 antagonist 100
COC(=O)C1=C(c2ccc(C(C)=O)cc2)C[C@@H]2CC[C@H]1N2C(=O)NCc1ccc(C(F)(F)F)cc1	CHRM1 agonist 24, M1 ag parental 24
CN(C)CC#CCC(O)(c1ccccc1)C1CCCC1 (stereo not given)	CHO-K1 Ca antag 25, CHRM1 antagonist 99
O=C1NC(=O)N(c2ccccc2F)C(=O)/C1=C/c1ccc(Sc2nc3ccccc3[nH]2)o1	CHRM1 agonist 17, M1 ag parental 16
COC(=O)C(O)(c1ccc(NC(=S)NC(=O)c2ccc(Cl)cc2Cl)cc1)C(F)(F)F (stereo not given)	CHRM1 agonist 21
C=CCn1c(O)c(C(CC)=Nc2cccc(C(=O)O)c2)c(=O)[nH]c1=O	none
C(#CCN1CCCCC1)COCc1ccccc1	none

Screening results as filed in PubChem BioAssay.
